According to the supplement of paper PMC6555819:

What was measured:
Assay in all cases: PBM binding z-score (relative to random genomic background probes); higher = stronger binding; sequences stand for … in GC…GCGATTGACAGCGTAGAATGAAGG
[1] = system: PPARg:RXRa DBDmut IVT, anti-RXR (DBD mutation: RXRa K156A/R161A, NR concentration 270 nM, RXRa partner concentration 90 nM)
Summary of the method: (§1)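 Scanned fluorescence from custom Agilent 4×180K protein-binding microarrays was regression-normalized. Binding z-scores use random background probes as reference. Ligand-free nuclear receptor dimers were incubated on the arrays for 1 h and detected with antibodies against each partner (one per run).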

[2] = system: PPARg:RXRa IVT, anti-PPARg (NR concentration 270 nM, RXRa partner concentration 90 nM)
Summary of the method: as §1

[3] = system: PPARg DBDmut:RXRa IVT, anti-PPARg (DBD mutation: PPARg1 K132A/R137A, NR concentration 270 nM, RXRa partner concentration 90 nM)
Summary of the method: as §1

[4] = system: PPARg DBDmut IVT, anti-PPARg (DBD mutation: PPARg1 K132A/R137A, NR concentration 270 nM)
Summary of the method: as §1

[5] = system: PPARg homodimer (NR concentration 180 nM)
Summary of the method: as §1

[6] = system: PXR:RXRa (NR concentration 270 nM, RXRa partner concentration 90 nM)
Summary of the method: as §1

[7] = system: PXR homodimer (NR concentration 270 nM)
Summary of the method: as §1

[8] = system: RARa:RXR (NR concentration 270 nM, RXRa partner concentration 90 nM)
Summary of the method: as §1

[9] = system: RARa homodimer (NR concentration 270 nM)
Summary of the method: as §1

[10] = system: RARb:RXRa (NR concentration 270 nM, RXRa partner concentration 90 nM)
Summary of the method: as §1

[11] = system: RARb homodimer (NR concentration 270 nM)
Summary of the method: as §1

[12] = system: RARg:RXRa (NR concentration 270 nM, RXRa partner concentration 90 nM)
Summary of the method: as §1

[13] = system: RARg homodimer (NR concentration 270 nM)
Summary of the method: as §1

[14] = system: RXRa DBDmut IVT, anti-RXR (DBD mutation: RXRa K156A/R161A, NR concentration 90 nM)
Summary of the method: as §1

[15] = system: RXRa homodimer (NR concentration 180 nM)
Summary of the method: as §1

[16] = system: THRa:RXRa (NR concentration 90 nM, RXRa partner concentration 90 nM)
Summary of the method: as §1

[17] = system: THRa homodimer (NR concentration 90 nM)
Summary of the method: as §1

[18] = system: VDR homodimer (NR concentration 270 nM)
Summary of the method: as §1

For TCTCGGAGGAGACGAAGGTCAGAGCTTTCCAGAG, the PBM binding z-score [1] was 0.916, the PBM binding z-score [2] was -0.157 and the PBM binding z-score [3] was -0.48. The PBM binding z-score [4] was -1.43, the PBM binding z-score [5] was 0.692 and the PBM binding z-score [6] was 1.01. It also gave a PBM binding z-score [7] of -0.222, a PBM binding z-score [8] of 1.5 and a PBM binding z-score [9] of -0.817. For the same sequence, the PBM binding z-score [10] was 2.37, the PBM binding z-score [11] was 2.74 and the PBM binding z-score [12] was 1.88. It also gave a PBM binding z-score [13] of 1.77, a PBM binding z-score [14] of -0.234 and a PBM binding z-score [15] of 1.63. It also gave a PBM binding z-score [16] of 1.11, a PBM binding z-score [17] of -0.507 and a PBM binding z-score [18] of -0.413.
With GCGACTGGGGCATCAGGAGGTTACCATAACTTAA the PBM binding z-score [1] was 3.82, the PBM binding z-score [2] was 3.59 and the PBM binding z-score [3] was -0.435. For the same sequence, the PBM binding z-score [4] was -0.747, the PBM binding z-score [5] was 0.816 and the PBM binding z-score [6] was 0.63. The PBM binding z-score [7] was -0.0464, the PBM binding z-score [8] was 1.16 and the PBM binding z-score [9] was -0.466. It also gave a PBM binding z-score [10] of 1.21, a PBM binding z-score [11] of 1.59 and a PBM binding z-score [12] of 2.07. The PBM binding z-score [13] was 0.983, the PBM binding z-score [14] was 0.162 and the PBM binding z-score [15] was 0.852. For the same sequence, the PBM binding z-score [16] was 1.66, the PBM binding z-score [17] was -0.0939 and the PBM binding z-score [18] was 0.186.
In the case of GCTAGCAGGCCATATGGGTCACTCAATGACGGGC, the PBM binding z-score [1] is reported as 1.57, the PBM binding z-score [2] is reported as 2.68 and the PBM binding z-score [3] is reported as -0.447. For the same sequence, the PBM binding z-score [4] was -0.866, the PBM binding z-score [5] was -0.0235 and the PBM binding z-score [6] was 0.585. The PBM binding z-score [7] was -0.337, the PBM binding z-score [8] was 1 and the PBM binding z-score [9] was -0.311. For the same sequence, the PBM binding z-score [10] was 1.62, the PBM binding z-score [11] was 1.78 and the PBM binding z-score [12] was 1.54. For the same sequence, the PBM binding z-score [13] was 1.39, the PBM binding z-score [14] was -0.402 and the PBM binding z-score [15] was 1.43. The PBM binding z-score [16] was 1, the PBM binding z-score [17] was -0.658 and the PBM binding z-score [18] was -0.276.
In the case of TCTAGTAGATCAAGCAGGTTAAGAAAGCCTGAGT, the PBM binding z-score [1] is reported as 1.47, the PBM binding z-score [2] is reported as 0.398 and the PBM binding z-score [3] is reported as -0.251. For the same sequence, the PBM binding z-score [4] was -0.0304, the PBM binding z-score [5] was 0.0496 and the PBM binding z-score [6] was 0.277. The PBM binding z-score [7] was -0.142, the PBM binding z-score [8] was 0.334 and the PBM binding z-score [9] was -0.0896. For the same sequence, the PBM binding z-score [10] was -0.149, the PBM binding z-score [11] was -0.158 and the PBM binding z-score [12] was -0.256. It also gave a PBM binding z-score [13] of -0.373, a PBM binding z-score [14] of 0.554 and a PBM binding z-score [15] of 0.16. The PBM binding z-score [16] was 0.0974, the PBM binding z-score [17] was -0.707 and the PBM binding z-score [18] was -0.397.
CGAACTAGGTCAGAACAGGACAGTAAAGGATGAT showed a PBM binding z-score [1] of 7.08, a PBM binding z-score [2] of 7.22 and a PBM binding z-score [3] of 1.86. It also gave a PBM binding z-score [4] of 1.17, a PBM binding z-score [5] of 1.1 and a PBM binding z-score [6] of 1.02. For the same sequence, the PBM binding z-score [7] was 0.0829, the PBM binding z-score [8] was 1.26 and the PBM binding z-score [9] was 0.18. It also gave a PBM binding z-score [10] of 2.92, a PBM binding z-score [11] of 2 and a PBM binding z-score [12] of 2.48. It also gave a PBM binding z-score [13] of 3.35, a PBM binding z-score [14] of 0.613 and a PBM binding z-score [15] of 1.27. It also gave a PBM binding z-score [16] of 3.43, a PBM binding z-score [17] of 0.235 and a PBM binding z-score [18] of 0.325.
ATCTCTAGATAAAGATAGTTCAGTGAATGCAAAT showed a PBM binding z-score [1] of -0.378, a PBM binding z-score [2] of -0.22 and a PBM binding z-score [3] of 0.441. It also gave a PBM binding z-score [4] of 0.839, a PBM binding z-score [5] of 0.626 and a PBM binding z-score [6] of 0.206. The PBM binding z-score [7] was 0.643, the PBM binding z-score [8] was 0.29 and the PBM binding z-score [9] was 0.981. The PBM binding z-score [10] was 0.124, the PBM binding z-score [11] was 0.48 and the PBM binding z-score [12] was 0.16. For the same sequence, the PBM binding z-score [13] was 0.499, the PBM binding z-score [14] was -0.299 and the PBM binding z-score [15] was 0.282. The PBM binding z-score [16] was 0.263, the PBM binding z-score [17] was -0.124 and the PBM binding z-score [18] was 0.668.
AATTACGGGTCAACGAGGTTATAGCACGCGTATA was tested, and the PBM binding z-score [1] was 3.6, the PBM binding z-score [2] was 5.01 and the PBM binding z-score [3] was 2.85. The PBM binding z-score [4] was 2.31, the PBM binding z-score [5] was 3.16 and the PBM binding z-score [6] was 5.27. It also gave a PBM binding z-score [7] of 3.27, a PBM binding z-score [8] of 5.49 and a PBM binding z-score [9] of 1.87. For the same sequence, the PBM binding z-score [10] was 4.27, the PBM binding z-score [11] was 3.63 and the PBM binding z-score [12] was 5.71. For the same sequence, the PBM binding z-score [13] was 4.88, the PBM binding z-score [14] was 2.47 and the PBM binding z-score [15] was 6.2. The PBM binding z-score [16] was 4.18, the PBM binding z-score [17] was 1.16 and the PBM binding z-score [18] was 4.13.
Sequence CAAACTAGGTCCCCGGAAGGTCAAAGTCCGCATG has a PBM binding z-score [1] of 4, a PBM binding z-score [2] of 4.13 and a PBM binding z-score [3] of 0.31. The PBM binding z-score [4] was 0.647, the PBM binding z-score [5] was 3.1 and the PBM binding z-score [6] was 3.72. It also gave a PBM binding z-score [7] of 1.36, a PBM binding z-score [8] of 3.99 and a PBM binding z-score [9] of 0.686. For the same sequence, the PBM binding z-score [10] was 3.24, the PBM binding z-score [11] was 4.26 and the PBM binding z-score [12] was 4.15. It also gave a PBM binding z-score [13] of 3.32, a PBM binding z-score [14] of 0.0846 and a PBM binding z-score [15] of 3.49. For the same sequence, the PBM binding z-score [16] was 2.91, the PBM binding z-score [17] was 1.33 and the PBM binding z-score [18] was 2.2.
